Measurements: PubChem BioAssay
Active and inactive are the calls of the source.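 The calls were made as follows: active = mean inhibition over 43.08%, the solvent-only control mean plus 3 SD; inactive = the rest.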

target: Nuclear receptor coactivator 3 (Homo sapiens) (UniProt Q9Y6Q9); assay: NCOA3 GAL4-fusion reporter inhibition – cell-based, luminescence, quadruplicate, confirmation (AID 588792); details: HEK293 GAL4-SRC3 luciferase reporter, at 3.6 µM, hits give high values;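 also: 0% = DMSO treated cells and 100% = gossypol at 36 µM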
Sequence (Q9Y6Q9 whole entry, looked up, the tested form may be a part): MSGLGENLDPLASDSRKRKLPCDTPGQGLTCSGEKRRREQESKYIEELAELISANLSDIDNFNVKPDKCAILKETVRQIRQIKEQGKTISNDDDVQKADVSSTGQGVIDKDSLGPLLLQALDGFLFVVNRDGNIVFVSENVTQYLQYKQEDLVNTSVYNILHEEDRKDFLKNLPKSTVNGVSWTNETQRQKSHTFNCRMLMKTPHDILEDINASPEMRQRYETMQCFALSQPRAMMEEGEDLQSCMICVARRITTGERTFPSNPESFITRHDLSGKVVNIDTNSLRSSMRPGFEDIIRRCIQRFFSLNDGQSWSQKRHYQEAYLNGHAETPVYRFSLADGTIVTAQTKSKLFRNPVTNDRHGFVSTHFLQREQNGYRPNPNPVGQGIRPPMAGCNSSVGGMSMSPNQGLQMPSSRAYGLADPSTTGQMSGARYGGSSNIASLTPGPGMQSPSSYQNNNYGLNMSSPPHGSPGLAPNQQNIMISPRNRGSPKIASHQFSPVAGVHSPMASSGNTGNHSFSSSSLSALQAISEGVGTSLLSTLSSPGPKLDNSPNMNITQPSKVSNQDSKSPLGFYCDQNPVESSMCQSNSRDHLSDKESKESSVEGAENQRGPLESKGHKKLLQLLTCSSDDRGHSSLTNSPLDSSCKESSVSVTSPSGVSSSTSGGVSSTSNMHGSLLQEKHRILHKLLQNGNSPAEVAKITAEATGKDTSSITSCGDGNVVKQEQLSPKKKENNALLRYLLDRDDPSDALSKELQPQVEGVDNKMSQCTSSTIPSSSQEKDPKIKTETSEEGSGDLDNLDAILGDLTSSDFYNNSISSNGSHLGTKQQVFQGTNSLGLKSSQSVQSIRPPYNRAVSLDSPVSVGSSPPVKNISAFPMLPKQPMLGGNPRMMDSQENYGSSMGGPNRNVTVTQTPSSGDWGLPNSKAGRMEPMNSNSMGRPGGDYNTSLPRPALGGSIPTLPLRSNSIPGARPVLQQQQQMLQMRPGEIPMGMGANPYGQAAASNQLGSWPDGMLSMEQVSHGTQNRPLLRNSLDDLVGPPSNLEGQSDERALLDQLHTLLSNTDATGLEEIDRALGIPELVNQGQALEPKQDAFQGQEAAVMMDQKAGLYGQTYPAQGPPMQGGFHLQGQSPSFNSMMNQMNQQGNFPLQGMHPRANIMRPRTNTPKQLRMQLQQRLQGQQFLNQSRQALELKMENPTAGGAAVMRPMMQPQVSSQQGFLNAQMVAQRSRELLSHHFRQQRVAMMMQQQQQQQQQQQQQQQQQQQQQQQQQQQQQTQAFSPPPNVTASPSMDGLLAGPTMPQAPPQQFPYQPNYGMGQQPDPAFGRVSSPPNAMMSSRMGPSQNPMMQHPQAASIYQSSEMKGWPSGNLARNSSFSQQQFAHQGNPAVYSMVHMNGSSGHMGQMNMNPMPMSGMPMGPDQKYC

inhibition, inactive:
CCSc1nsc(NC(=O)Nc2cccc(F)c2)n1 13.2%, CC1(C)CC(=O)C=C(C#CC2(O)CCCCC2)C1 19%, CCc1ccc(OCC(=O)NC(NC(=S)Nc2ccc(Cl)cc2)C(Cl)(Cl)Cl)cc1 (stereo not given) -0.7%, Cc1ccc(S(=O)(=O)N(C)c2ccc(OCC(=O)OCc3c(C)noc3C)cc2)cc1 -4.68%, O=C(CNc1cccc2ccccc12)N/N=C/c1ccc[nH]1 7.38%, Cc1ccc(C)c(N2CCN(C(=O)C34CC5CC(C3)CC(n3nnc(C)n3)(C5)C4)CC2)c1 3.92%, Cc1nn(C)c(C)c1CN(C)C(=O)c1cnn2c1NC(c1ccccc1)CC2C(F)(F)F (stereo not given) 21.2%, O=[N+]([O-])c1ccc(N=Nc2c(Cl)cc(O)cc2Cl)cc1 13.9%, O=C(NNc1ccc(O)cc1)c1ccc(Br)cc1 31.5%, COc1ccccc1NS(=O)(=O)c1cc(NC(=O)c2[nH]c(C)c(C(C)=O)c2C)ccc1N1CCOCC1 15.5%, CCCCCCSc1ccc([C@H]2N[C@@](CC(C)C)(C(=O)OC)[C@H]3C(=O)N(C)C(=O)[C@@H]23)cc1OC 4.49%, Cc1cccc(Nc2ncnc(N)c2[N+](=O)[O-])n1 24.9%, CC12CN3CC(C)(CN(C1)C3c1ccccc1F)C2 (stereo not given) 2.53%

inhibition, active:
Cc1ccc(NC2=C/C(=N/S(=O)(=O)c3cccs3)c3ccccc3C2=O)cc1 85%, Cc1[nH]n(-c2ccccc2)c(=O)c1/C=N/Nc1nncc(-c2ccccc2)n1 74.3%
